Assay [1] is described as follows: Confirmation and Secondary Assay for Modulators of Hemoglobin Beta Chain Splicing at IVS2 654 locus (AID 910).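 Also: HeLa cells stably carrying EGFP split by mutant beta-globin IVS2-654 intron; % of control where 0% means no effect.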 A digest of the protocol:
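HeLa cells stably expressing EGFP interrupted by β-globin IVS2-654 intron, seeded overnight in Opti-MEM/2% FCS, then treated 2 days at 37 °C. Restored splicing read as total peak GFP intensity per well by laser scanning cytometry (488 nm excitation, 500–520 nm emission); 500 nM antisense PNA as control.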

Assay [2] in a line: Confirmation and Secondary Assay for Modulators of Hemoglobin Beta Chain Splicing at IVS2 705 locus (AID 930).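 Also: HeLa cells stably expressing the EGFP-705 splicing reporter; GFP fluorescence per well restored by corrected splicing of the IVS2-705 intron in EGFP; series mostly up to about 46 µM; % of control where 0% means no effect.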 A digest of the protocol: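 HeLa cells stably carrying EGFP interrupted by mutant beta-globin intron 2 (IVS2-705) treated 2 days at 37C with compound; 500 nM antisense PNA as control. Correct splicing read as total peak GFP intensity per well by laser-scanning cytometry.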

The nature of assay [3]: qHTS Assay for Identification of Small Molecule Agonists for Hypoxia Response Element Signaling Pathway (AID 914; active = well fitted activation curve with a large enough effect in the signal ratio, with a control signal flat, not every such curve was filed as active; the % refers to the signal ratio; also: potency is read from the fitted curve at half-maximal effect; as to activation: % of control where 0% means no effect). Conditions: ME-180 (cervical carcinoma) HRE-bla reporter, beta-lactamase ratio, CoCl2, 17 h; activation: stronger effect = higher value. Summed up: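 HRE-bla ME-180 cells with beta-lactamase reporter under hypoxia response element, compounds with EC50 CoCl2 for 17 hours at 37 C. CCF4 substrate, 460nm/530nm emission ratio gave %Activity; AC50 from titration series.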
Background: Quantitative high-throughput screening tests each substance at several concentrations.

Assay [4] in a line: Cell Viability - LYMP2-001 (AID 921).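 Also: series mostly up to about 92 µM; 0% = DMSO only and full inhibition = tetraoctylammonium bromide control wells; nearly all actives have a fitted effect of over 70% in size.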 Summed up: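 CellTiter-Glo luminescence (intracellular ATP) after 24 hr compound exposure at 37 C, 2500 lymphoblastoid cells/well in complete medium. AC50 fitted with standard Hill equation; tetraoctylammonium bromide positive control.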
Assay [5] can be described thus: MultiTox-Fluor Cytotoxicity Assay - LYMP1-001 - Dead Cells (AID 946).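 Also: 0% = DMSO and 100% = tetraoctylammonium bromide.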 A digest of the protocol:
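LYMP1-001 lymphoblastoid cells (2500/well) treated 16 h at 37 C. Dead-cell protease cleavage of bis-AAF-R110 read at Ex/Em 485/520. Normalized to DMSO and 15 uM tetraoctylammonium bromide; AC50 from Hill fits.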

Assay [6] can be described thus: MultiTox-Fluor Cytotoxicity Assay - LYMP1-001 - Live Cells (AID 947).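 Also: 0% = DMSO only and full inhibition = tetraoctylammonium bromide control.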
The nature of assay [7]: Cell Viability - LYMP1-002 - Assay at 16 hr (AID 948).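 Also: 0% = DMSO alone and full effect = 92 µM tetraoctylammonium bromide.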 Summed up:
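LYMP1-002 human lymphoblastoid cells, 2500/well; 5 hr 37 C; cpd 16 hr 37 C; CellTiter-Glo 30 min RT; luminescence (ATP). Concentration-response, Hill-fit AC50. Pos ctrl tetraoctylammonium bromide.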

Assay [8] can be described thus: MultiTox-Fluor Cytotoxicity Assay - LYMP1-002 - Live Cells (AID 955).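 Also: cells exposed to compound for 16 hours; % is scaled to controls: 0 for no effect and ±100 for the full control effect.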 A digest of the protocol:
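In this qHTS viability format, lymphoblastoid cells (LYMP1-002, human) received compound for 16 hr at 37 C. Fluorogenic GF-AFC cleavage by viable cells was detected at 405/510 nm after 1 h at room temperature.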

Assay [9] can be described thus: MultiTox-Fluor Cytotoxicity Assay - LYMP1-003 - Live Cells (AID 962).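 Also: cells exposed to compound for 16 hours at 37 °C; 0% = DMSO only and full loss = 92 µM tetraoctylammonium bromide; cytotoxic hits lower the live-cell protease signal.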 A digest of the protocol:
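Human lymphoblastoid line LYMP1-003 in complete culture medium, treated 16 hr with titrated compounds. Viable cells quantified via cell-permeant GF-AFC substrate fluorescence; AC50 derived by Hill fitting.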

Assay [10] is described as follows: Cell Viability - LYMP1-003 - Assay at 24 hr (AID 963).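 Also: plate controls were DMSO only for no effect and tetraoctylammonium bromide positive control for full effect.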 Summed up: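 The lymphoblastoid line was treated with titrated compounds for 24 hours, and viable cell number estimated from luciferase-based ATP luminescence.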
The nature of assay [11]: Cell Viability - LYMP1-003 - Assay at 40 hr (AID 964). Also: series mostly up to about 92 µM; % is scaled to controls: 0 for no effect and ±100 for the full control effect; nearly all actives have a fitted effect of over 60% in size. Summed up: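 Acute toxicity is scored as a concentration-dependent loss of intracellular ATP in LYMP1-003 cells (2500/well, complete medium) after 40 hr at 37 C, measured by CellTiter-Glo luminescence; AC50 values derive from standard Hill modelling.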
The nature of assay [12]: Cell Viability - LYMP2-003 (AID 965).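 Also: cells exposed to compounds for 24 h before reading; 0% = DMSO only and full effect = 92 µM tetraoctylammonium bromide; nearly all actives have a fitted effect of over 50% in size.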 Summed up: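 CellTiter-Glo luminescence (cellular ATP) after 24 h compound exposure at 37 C in complete medium; 2500 cells/well, 5 h settling beforehand. Concentration-response fitted to standard Hill equation for AC50. Tetraoctylammonium bromide served as positive control.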
For assay [13], the target named is Cytochrome P450 2C19 (Homo sapiens) (UniProt P33261). Description: qHTS Assay for Inhibitors and Substrates of Cytochrome P450 2C19 (AID 899). Also: potency is read from the fitted curve at half-maximal effect; nearly all actives have a fitted effect of over 60% in size. Conditions: recombinant CYP2C19, luciferin-H EGE luminescence. A digest of the protocol:
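Signal comes from luciferase acting on luciferin released by CYP2C19-mediated hydroxylation of Luciferin-H EGE, 10uM (KM). Assay mix: 5nM enzyme, 50mM KPO4; 60 min at 37C with NADPH regeneration. Data normalized against 57uM ketoconazole.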

Assay [14] is described as follows: qHTS Assay for Identification of Small Molecule Agonists for Thrombopoietin (TPO) Signaling Pathway (AID 917). Also: % is scaled to controls: 0 for no effect and ±100 for the full control effect. Summed up:
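Ba/F3 (mouse) + hTPO receptor + GpIIb-promoter luciferase; IL-3 withdrawn overnight; compound + 26 pM TPO (EC50), 24 hrs, 37 C, 5% CO2; Steadylite luminescence, 10 min RT.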

In assay [15] the target is Muscarinic acetylcholine receptor M1 (Rattus norvegicus) (UniProt P08482). Description: qHTS Assay for Antagonists of Acetylcholine Muscarinic M1 Receptor: Measurement of IP-One Response (AID 944). Also: potency is read from the fitted curve at half-maximal effect; nearly all actives have a fitted effect of over 75% in size. Summed up: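 Antagonism was measured as loss of carbachol-driven (EC80) IP1 accumulation in CHO cells carrying rat M1, using a homogeneous IP-One TR-FRET kit read at 620 and 665 nm.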
Sequence of Muscarinic acetylcholine receptor M1 (Rattus norvegicus) (P08482 whole entry, looked up): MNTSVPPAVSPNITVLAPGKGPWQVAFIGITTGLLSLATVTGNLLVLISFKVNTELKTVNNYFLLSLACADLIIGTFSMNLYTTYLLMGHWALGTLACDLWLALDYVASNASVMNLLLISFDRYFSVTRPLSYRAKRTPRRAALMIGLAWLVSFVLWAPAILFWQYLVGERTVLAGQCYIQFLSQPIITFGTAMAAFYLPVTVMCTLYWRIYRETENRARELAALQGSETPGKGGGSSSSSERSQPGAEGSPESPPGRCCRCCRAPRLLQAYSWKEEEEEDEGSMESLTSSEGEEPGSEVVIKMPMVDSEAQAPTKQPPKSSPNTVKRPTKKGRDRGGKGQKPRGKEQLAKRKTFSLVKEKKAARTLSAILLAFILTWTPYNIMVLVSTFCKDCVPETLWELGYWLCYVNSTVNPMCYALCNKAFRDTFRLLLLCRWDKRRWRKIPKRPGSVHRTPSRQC

Assay [16] deals with Pyruvate kinase (Leishmania mexicana) (UniProt Q27686). Description: qHTS Validation Assay for Inhibitors of Leishmania Mexicana Pyruvate Kinase (AID 945).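 Also: 0% = DMSO only neutral control wells.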 Summed up:
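Eight-point qHTS titrations in triplicate, data normalized to DMSO neutral control. Reaction: 0.2 nM LmPYK E451W mutant, 0.5 mM PEP, 0.1 mM ADP, 7 mM MgCl2, pH 7.2, one hour at room temperature; luminescent ATP detection.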

Assay [17] addresses Pyruvate kinase PKM (Homo sapiens) (UniProt P14618). Description: qHTS Assay for Activators of Human Muscle Pyruvate Kinase (AID 954; active = well fitted curve in the direction sought with a large enough effect, not every such curve was filed as active;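 also: 0% = uninhibited enzyme and -100% = no enzyme or full thiadiazolimine inhibition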). A digest of the protocol: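 Compound pinned into substrate mix (0.5 mM PEP, 0.1 mM ADP), then 0.1 nM PKM2 added; 1 h, RT. Stop/detection luciferase reagent added, luminescence read. Normalized to no-inhibition and no-enzyme or reference-inhibitor controls.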

A number with no mark means an inactive call. Results filed as inconclusive are left out. The source made the active and inactive calls. Unless noted, calls follow the shape of the dose curve; as a rule, active = well fitted curve in the direction sought with a large enough effect; inconclusive = small, poorly fitted or top-dose-only effect, or another doubt; inactive = no such curve, though single readings can be large; an effect the other way counts as inactive or inconclusive.

Sequence of Pyruvate kinase PKM (Homo sapiens) (P14618 whole entry, looked up): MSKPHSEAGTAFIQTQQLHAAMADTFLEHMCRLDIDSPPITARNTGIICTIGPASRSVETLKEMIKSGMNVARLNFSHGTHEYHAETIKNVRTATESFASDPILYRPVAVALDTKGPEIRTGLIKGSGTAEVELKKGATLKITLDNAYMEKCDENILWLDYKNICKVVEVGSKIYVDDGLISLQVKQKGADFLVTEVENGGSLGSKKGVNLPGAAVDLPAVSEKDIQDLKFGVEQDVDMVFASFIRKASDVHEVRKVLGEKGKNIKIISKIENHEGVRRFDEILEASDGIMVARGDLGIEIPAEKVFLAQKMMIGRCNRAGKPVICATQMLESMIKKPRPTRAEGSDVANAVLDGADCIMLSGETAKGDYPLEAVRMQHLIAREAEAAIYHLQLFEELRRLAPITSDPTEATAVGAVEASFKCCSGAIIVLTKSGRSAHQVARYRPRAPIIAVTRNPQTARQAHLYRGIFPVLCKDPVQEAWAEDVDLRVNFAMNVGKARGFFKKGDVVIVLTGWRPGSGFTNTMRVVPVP
Sequence of Pyruvate kinase (Leishmania mexicana) (Q27686 2-499 E452W): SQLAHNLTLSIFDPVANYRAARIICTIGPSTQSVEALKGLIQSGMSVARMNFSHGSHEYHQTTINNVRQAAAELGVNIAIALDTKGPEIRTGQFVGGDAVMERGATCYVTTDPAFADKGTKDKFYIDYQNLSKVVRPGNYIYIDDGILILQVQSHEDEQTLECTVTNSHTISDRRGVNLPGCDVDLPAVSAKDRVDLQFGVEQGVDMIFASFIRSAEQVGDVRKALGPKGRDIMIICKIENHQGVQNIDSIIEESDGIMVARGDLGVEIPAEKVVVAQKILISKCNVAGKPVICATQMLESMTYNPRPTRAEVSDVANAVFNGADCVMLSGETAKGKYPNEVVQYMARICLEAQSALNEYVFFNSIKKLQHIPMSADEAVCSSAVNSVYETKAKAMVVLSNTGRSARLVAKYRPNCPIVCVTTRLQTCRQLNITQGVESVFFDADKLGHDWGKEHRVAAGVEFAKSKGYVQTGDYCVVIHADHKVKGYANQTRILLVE
Sequence of Cytochrome P450 2C19 (Homo sapiens) (P33261 whole entry, looked up): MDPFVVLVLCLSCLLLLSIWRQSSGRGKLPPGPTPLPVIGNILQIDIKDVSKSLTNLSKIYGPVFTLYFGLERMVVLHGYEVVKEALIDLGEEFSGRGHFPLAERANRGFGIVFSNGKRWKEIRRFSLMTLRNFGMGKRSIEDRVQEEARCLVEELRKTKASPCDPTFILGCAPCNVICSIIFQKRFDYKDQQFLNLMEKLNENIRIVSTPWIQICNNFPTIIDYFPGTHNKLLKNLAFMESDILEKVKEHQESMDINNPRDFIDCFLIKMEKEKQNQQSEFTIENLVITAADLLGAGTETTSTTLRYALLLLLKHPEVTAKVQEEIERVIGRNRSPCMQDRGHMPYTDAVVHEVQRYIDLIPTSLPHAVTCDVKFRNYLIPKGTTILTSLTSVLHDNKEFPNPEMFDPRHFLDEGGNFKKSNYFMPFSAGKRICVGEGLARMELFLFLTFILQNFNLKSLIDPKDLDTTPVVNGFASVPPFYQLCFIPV

Consider `CC(=O)Nc1ccc(S(=O)(=O)Nc2ccc([N+](=O)[O-])cc2)cc1`, for which the outcome in assay [1] and in assay [2] was inactive.

As for `COC(=O)C(c1ccccc1Cl)N1CCc2sccc2C1` (configuration not stated), the call in [1] and in [2] was inactive.

Take `CCCCCCCCNC(C)C(O)c1ccc(SC(C)C)cc1` (configuration not stated): the outcome in assay [1] and in assay [2] was inactive. Besides, the activation in assay [3] is 0.942%.

For `CCN1CCCC(OC(=O)C(c2ccccc2)c2ccccc2)C1` (configuration not stated), the outcome in assay [1] and in assay [2] was inactive.

Regarding `CCCc1ncc(C[n+]2ccccc2C)c(N)n1`, the compound was classed as inactive in assay [1] and in assay [2].

As for `OCCOCCN1CCN(C2=Nc3ccccc3Sc3ccccc32)CC1`, the result in assay [1] and in [2] was inactive.

Turning to `C[N+]12CCC(CC1)C(OC(=O)C(O)(c1ccccc1)c1ccccc1)C2` (configuration not stated), the outcome in assay [1] and in [2] was inactive.

On to `O=C(O)c1ccc(S(=O)(=O)N(Cl)Cl)cc1`, for which the result in [1], in assay [4], in assay [2], in assay [5], in [6] and in assay [7] was inactive. Moreover, the call in [8], in assay [9], in assay [10], in assay [11] and in assay [12] was inactive.

For `COc1ccc(C(Cl)=C(c2ccc(OC)cc2)c2ccc(OC)cc2)cc1`, the call in assay [1], in assay [4], in assay [2], in [5], in [6] and in assay [7] was inactive. Further, the outcome in assay [8], in assay [9], in assay [10] and in assay [12] was inactive.

Take `O=C1C(CCS(=O)c2ccccc2)C(=O)N(c2ccccc2)N1c1ccccc1` (configuration not stated): the compound was called inactive in [1] and in assay [2].

Consider `CNCCc1ccccn1`, for which the outcome in [1] and in assay [2] was inactive.

For the compound `O=C1C(O)=C(O)C(=O)C(O)=C1O`, the outcome in assay [1] and in assay [2] was inactive.

With `CN(C)CCC[C@@]1(c2ccc(F)cc2)OCc2cc(C#N)ccc21`, the figures for the Potency in assay [13] and in [15] were 3.16 µM (active) and 10 µM (active), respectively. Further, the result in [1], in assay [14], in assay [2], in assay [16] and in assay [17] was inactive.

`COc1ccc(C(=O)c2ccccc2O)c(O)c1`: the outcome in assay [1] and in assay [2] was inactive. Further, the Potency in assay [3] is 5.01 µM (active).

For the origin of these results see PubChem BioAssay (NCATS).
